Test [1] addresses Dual specificity protein kinase CLK3 (Homo sapiens) (UniProt P49761). The settings on record: at 1 µM.
Test [2] has as its target Dual specificity tyrosine-phosphorylation-regulated kinase 1A (Homo sapiens) (UniProt Q13627). The settings on record: at 0.1 µM.
For test [3] the target is unchanged. The conditions noted are these: at 1 µM.
For test [4], the target named is Dual specificity tyrosine-phosphorylation-regulated kinase 1B (Homo sapiens) (UniProt Q9Y463). The settings on record: at 0.1 µM.
Test [5] has the same target. The conditions noted are these: at 1 µM.
In test [6] the target is T1, Dual specificity tyrosine-phosphorylation-regulated kinase 2 (Homo sapiens) (UniProt Q92630).
T1 sequence (whole entry): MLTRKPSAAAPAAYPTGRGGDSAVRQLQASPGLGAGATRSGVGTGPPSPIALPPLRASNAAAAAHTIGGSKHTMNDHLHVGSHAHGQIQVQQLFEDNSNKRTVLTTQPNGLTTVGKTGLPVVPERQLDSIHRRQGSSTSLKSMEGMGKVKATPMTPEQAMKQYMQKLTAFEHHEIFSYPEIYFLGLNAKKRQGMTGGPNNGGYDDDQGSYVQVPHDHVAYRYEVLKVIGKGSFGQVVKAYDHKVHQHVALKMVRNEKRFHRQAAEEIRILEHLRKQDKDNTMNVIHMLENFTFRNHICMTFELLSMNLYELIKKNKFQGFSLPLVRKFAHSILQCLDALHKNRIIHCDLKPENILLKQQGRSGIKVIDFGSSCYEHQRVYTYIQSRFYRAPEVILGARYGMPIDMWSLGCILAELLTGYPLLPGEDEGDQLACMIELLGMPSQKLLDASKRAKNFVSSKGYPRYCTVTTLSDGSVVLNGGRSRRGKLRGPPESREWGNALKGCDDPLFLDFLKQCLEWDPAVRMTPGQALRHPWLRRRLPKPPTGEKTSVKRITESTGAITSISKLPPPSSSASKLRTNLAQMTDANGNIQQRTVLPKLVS
The settings on record: at 0.1 µM.

The target of test [7] is T1, Dual specificity tyrosine-phosphorylation-regulated kinase 2 (Homo sapiens). The conditions noted are these: at 1 µM.
Test [8] deals with Glycogen synthase kinase-3 alpha (Homo sapiens) (UniProt P49840). The settings on record: at 0.1 µM.
For test [9] the target is unchanged. The settings on record: at 1 µM.
The target in test [10] is Glycogen synthase kinase-3 beta (Homo sapiens) (UniProt P49841). The conditions noted are these: at 0.1 µM.
Test [11] has the same target. The settings on record: at 1 µM.
In test [12] the target is Homeodomain-interacting protein kinase 1 (Homo sapiens) (UniProt Q86Z02). The settings on record: at 0.1 µM.
The target is the same in test [13]. The conditions noted are these: at 1 µM.
Test [14] addresses T2, Homeodomain-interacting protein kinase 4 (Homo sapiens) (UniProt Q8NE63).
T2 sequence (whole entry): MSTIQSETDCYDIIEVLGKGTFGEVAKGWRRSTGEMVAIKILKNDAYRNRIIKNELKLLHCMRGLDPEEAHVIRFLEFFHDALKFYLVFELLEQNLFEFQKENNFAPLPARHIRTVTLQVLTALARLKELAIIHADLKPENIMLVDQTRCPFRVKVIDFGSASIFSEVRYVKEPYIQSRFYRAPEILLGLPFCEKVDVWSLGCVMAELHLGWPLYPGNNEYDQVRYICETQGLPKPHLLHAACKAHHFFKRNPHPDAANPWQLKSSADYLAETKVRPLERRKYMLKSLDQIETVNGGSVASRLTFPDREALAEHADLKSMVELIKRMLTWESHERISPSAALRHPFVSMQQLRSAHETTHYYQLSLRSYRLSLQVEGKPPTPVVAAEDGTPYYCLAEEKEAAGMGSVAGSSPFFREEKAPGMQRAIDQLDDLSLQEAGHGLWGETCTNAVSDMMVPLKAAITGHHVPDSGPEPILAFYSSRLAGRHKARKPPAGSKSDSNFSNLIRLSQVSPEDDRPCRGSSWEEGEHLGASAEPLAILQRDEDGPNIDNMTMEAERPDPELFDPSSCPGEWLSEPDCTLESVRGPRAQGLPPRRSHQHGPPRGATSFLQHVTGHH
The conditions noted are these: at 0.1 µM.

Test [15] concerns the target T2, Homeodomain-interacting protein kinase 4 (Homo sapiens). The settings on record: at 1 µM.
Test [16] concerns the target Mitogen-activated protein kinase 9 (Homo sapiens) (UniProt P45984). The conditions noted are these: at 0.1 µM.
Test [17] shares this target. The conditions noted are these: at 1 µM.
In test [18] the target is Mitogen-activated protein kinase 1 (Homo sapiens) (UniProt P28482). The settings on record: at 0.1 µM.
Test [19] shares this target. The conditions noted are these: at 1 µM.
Test [20] deals with Mitogen-activated protein kinase 3 (Homo sapiens) (UniProt P27361). The conditions noted are these: at 0.1 µM.

SMILES strings stand for the structures.

In ChEMBL document CHEMBL1961873, “Compounds: GSK PKIS; Assays: Nanosyn kinase panel” (2012) one finds inhibition data, which are given here for 7 compounds.

Glycogen synthase kinase-3 alpha (Homo sapiens), sequence (P49840 2-483 limits assumed): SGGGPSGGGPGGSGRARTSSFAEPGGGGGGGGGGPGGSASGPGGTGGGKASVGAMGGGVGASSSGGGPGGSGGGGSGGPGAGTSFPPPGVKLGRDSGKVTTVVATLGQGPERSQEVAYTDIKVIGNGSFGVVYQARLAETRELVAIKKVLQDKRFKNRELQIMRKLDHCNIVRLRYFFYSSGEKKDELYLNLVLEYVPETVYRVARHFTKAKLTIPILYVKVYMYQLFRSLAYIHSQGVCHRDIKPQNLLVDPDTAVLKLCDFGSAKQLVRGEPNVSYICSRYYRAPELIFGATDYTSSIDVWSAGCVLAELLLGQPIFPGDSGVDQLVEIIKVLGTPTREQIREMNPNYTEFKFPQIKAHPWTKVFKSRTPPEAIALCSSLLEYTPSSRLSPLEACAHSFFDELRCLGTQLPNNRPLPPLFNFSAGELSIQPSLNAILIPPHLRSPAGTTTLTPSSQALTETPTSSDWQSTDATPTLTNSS
Homeodomain-interacting protein kinase 1 (Homo sapiens), sequence (Q86Z02 whole entry, looked up): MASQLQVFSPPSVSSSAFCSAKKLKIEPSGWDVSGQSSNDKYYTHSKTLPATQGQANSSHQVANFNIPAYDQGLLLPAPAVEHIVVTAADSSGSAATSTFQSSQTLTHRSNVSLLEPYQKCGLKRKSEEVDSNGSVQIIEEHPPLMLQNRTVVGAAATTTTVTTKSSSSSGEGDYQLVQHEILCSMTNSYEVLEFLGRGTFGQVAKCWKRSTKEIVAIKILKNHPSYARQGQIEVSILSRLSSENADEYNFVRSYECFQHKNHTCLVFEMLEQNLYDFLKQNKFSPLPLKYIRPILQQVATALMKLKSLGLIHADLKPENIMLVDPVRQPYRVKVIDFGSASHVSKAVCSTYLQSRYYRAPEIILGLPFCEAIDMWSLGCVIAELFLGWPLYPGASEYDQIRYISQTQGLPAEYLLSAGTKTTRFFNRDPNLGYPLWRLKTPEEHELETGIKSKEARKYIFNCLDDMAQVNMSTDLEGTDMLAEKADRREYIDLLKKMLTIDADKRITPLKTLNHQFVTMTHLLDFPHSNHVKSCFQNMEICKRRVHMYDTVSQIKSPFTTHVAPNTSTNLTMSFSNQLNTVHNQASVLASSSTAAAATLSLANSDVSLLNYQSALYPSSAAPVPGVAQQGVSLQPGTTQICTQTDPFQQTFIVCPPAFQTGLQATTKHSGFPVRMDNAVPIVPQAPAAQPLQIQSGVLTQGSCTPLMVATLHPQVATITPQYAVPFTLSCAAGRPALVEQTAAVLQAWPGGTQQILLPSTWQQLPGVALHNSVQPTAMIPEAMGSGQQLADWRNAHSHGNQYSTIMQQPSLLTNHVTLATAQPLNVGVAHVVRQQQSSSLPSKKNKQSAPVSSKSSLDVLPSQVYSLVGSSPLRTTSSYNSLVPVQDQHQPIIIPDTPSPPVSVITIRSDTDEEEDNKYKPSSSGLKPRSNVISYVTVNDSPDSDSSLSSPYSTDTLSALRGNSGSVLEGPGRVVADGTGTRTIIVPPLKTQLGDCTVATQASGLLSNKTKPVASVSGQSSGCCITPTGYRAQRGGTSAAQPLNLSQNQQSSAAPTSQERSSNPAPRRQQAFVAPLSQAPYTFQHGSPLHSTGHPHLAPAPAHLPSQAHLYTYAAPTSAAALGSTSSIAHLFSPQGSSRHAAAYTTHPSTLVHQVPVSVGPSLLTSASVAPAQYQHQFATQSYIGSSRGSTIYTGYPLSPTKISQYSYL
Mitogen-activated protein kinase 3 (Homo sapiens), sequence (P27361 whole entry): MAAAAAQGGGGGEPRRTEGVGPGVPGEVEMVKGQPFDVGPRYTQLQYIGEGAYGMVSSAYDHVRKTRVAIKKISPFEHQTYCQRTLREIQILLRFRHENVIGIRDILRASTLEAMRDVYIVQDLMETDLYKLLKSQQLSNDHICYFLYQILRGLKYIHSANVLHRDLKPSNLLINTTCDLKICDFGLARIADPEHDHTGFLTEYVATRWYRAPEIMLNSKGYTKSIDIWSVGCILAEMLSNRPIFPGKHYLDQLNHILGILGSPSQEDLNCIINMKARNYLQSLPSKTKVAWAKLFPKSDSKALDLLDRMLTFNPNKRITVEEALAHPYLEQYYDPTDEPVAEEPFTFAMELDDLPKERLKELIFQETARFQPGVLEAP
Dual specificity tyrosine-phosphorylation-regulated kinase 1B (Homo sapiens), sequence (Q9Y463 whole entry, looked up): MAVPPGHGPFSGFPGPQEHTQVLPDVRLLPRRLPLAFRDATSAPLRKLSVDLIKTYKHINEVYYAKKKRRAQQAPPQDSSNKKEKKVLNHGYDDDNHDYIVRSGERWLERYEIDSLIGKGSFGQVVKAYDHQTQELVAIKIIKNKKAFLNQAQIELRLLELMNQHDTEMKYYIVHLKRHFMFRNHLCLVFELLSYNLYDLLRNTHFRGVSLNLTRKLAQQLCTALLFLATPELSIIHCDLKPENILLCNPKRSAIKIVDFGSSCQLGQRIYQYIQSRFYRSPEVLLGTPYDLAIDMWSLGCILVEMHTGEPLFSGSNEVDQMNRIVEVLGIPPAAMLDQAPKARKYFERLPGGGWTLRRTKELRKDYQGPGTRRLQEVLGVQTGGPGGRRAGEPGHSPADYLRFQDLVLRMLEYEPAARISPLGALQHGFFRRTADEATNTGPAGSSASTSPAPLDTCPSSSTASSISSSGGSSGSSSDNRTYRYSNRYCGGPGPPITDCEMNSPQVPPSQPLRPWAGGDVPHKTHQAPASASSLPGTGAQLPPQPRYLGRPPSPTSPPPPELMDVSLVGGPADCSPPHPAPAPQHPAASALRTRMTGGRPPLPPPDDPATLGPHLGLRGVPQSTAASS
Mitogen-activated protein kinase 1 (Homo sapiens), sequence (P28482 whole entry): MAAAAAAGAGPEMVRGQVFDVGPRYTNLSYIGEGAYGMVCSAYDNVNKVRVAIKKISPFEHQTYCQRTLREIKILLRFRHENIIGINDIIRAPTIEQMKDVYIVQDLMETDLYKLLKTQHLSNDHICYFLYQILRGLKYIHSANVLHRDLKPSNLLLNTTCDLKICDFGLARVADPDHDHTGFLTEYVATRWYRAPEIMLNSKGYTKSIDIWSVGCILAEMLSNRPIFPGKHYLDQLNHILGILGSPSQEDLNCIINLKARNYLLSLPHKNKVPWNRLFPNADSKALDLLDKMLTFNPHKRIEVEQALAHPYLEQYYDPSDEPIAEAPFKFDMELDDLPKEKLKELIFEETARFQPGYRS
Mitogen-activated protein kinase 9 (Homo sapiens), sequence (P45984 whole entry, looked up): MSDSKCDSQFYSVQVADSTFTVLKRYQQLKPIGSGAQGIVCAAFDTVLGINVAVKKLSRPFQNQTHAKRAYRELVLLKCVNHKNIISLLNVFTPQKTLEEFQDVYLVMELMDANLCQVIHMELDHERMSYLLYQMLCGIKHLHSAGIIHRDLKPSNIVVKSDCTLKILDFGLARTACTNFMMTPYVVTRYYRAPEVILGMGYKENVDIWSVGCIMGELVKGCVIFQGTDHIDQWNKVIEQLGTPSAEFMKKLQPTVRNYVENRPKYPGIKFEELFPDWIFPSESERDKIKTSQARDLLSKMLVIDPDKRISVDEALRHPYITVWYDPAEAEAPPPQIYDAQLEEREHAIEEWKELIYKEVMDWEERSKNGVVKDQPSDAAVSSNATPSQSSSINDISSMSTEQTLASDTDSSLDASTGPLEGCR
Dual specificity protein kinase CLK3 (Homo sapiens), sequence (P49761 whole entry, looked up): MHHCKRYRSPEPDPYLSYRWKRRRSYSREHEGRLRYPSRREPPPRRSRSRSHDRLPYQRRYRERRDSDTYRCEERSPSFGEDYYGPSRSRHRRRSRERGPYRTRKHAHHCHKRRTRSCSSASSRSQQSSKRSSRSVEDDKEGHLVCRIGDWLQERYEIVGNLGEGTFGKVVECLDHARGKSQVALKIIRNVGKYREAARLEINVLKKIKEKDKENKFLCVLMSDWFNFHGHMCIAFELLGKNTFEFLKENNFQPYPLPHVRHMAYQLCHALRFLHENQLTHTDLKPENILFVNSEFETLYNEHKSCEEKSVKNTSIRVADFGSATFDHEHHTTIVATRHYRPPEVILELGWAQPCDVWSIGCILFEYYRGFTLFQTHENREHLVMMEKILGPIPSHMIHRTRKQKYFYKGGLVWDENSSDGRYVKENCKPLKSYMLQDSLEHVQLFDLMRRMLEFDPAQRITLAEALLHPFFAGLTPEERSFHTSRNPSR
Glycogen synthase kinase-3 beta (Homo sapiens), sequence (P49841 whole entry, looked up): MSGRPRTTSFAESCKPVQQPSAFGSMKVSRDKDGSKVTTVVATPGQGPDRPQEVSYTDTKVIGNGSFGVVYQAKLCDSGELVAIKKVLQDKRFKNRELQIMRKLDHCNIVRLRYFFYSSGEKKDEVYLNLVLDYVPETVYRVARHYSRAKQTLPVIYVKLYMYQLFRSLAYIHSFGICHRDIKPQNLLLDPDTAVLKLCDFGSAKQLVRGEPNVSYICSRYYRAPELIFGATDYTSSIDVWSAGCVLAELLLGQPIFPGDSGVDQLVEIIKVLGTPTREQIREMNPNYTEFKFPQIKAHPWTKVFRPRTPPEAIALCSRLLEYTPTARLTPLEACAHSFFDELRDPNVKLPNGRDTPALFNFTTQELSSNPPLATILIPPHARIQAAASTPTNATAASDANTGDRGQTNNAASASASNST

What is called inhibition is the relative decrease from the control value, in per cent. In the case of `CNC(=O)c1cc(-c2ccc(F)cc2)cc(-c2ccc(S(=O)(=O)N3CCCC3)cc2)c1N`, the inhibition in [1] was 1.45%; in [2], 2.86%; in test [3], 3.9%; in test [4], -1.54%; in [5], -0.38%; in [6], 2.23%. Besides, the inhibition was 2.03% in [7]; 3.5% in test [8]; 5.1% in [9]; 2.65% in test [10]; 4.74% in test [11]; -2.69% in [12]. Besides, the inhibition was -0.12% in test [13]; -0.78% in [14]; 0.3% in [15]; 1.82% in [16]; 2.81% in test [17]; 4.15% in test [18]. Also, the inhibition in test [19] stood at 4.03%; in [20] it was 2.42%.

Regarding `COc1ccc2[nH]c3c4[nH]c5ccc(OC)cc5c4c4c(c3c2c1)C(=O)NC4=O`, the inhibition in test [1] was 4.44%; in test [2], 10.1%; in test [3], 43.1%; in test [4], 2.55%; in test [5] it was 26.1%; in test [6], 6.81%. Moreover, the inhibition in test [7] was found to be 29%; in test [8], 1.75%; in [9], 6.24%; in test [10], 3.92%; in test [11], 14.7%; in [12] it was 5.17%. Moreover, the inhibition in [13] amounted to 20.7%; in [14], 4.28%; in test [15], 22.8%; in [16], 4.65%; in test [17], 21.7%; in test [18], 3.5%. For the same compound, the inhibition was determined as 5.44% in [19] and 4.93% in [20].

Regarding `Cc1cccc2c1NC(=O)/C2=N\Nc1ccc(S(N)(=O)=O)cc1`, the inhibition in [1] stood at 3.84%; in test [2] it was 1.06%; in test [3] it was 5.61%; in [4] it was 0.89%; in [5] it was 1.16%; in test [6], 2.62%. Further, the inhibition in [7] is 3.24%; in test [8], 3.97%; in test [9], 8.42%; in [10] it was 3.71%; in test [11] it was 7.38%; in [12], 1.24%. The inhibition in test [13] amounted to 4.95%; in [14] it was 2.16%; in [15], 1.3%; in test [16], 1.94%; in [17] it was 4.49%; in [18] it was 2.25%. Besides, the inhibition in test [19] turned out to be 0.43%; in test [20] it was 2.41%.

Regarding `CCn1cc(-c2ccnc3[nH]ccc23)c(-c2cccc(NC(=O)Nc3ccc(OCc4ccccc4)cc3)c2)n1`, the inhibition is -1.48% in test [1]; -3.22% in test [2]; -2.65% in test [3]; -1.6% in [4]; -0.5% in test [5]; -0.82% in test [6]. In addition, the inhibition in test [7] was -4.73%; in test [8] it was 2.29%; in [9], 3.64%; in test [10] it was 1.77%; in test [11], 3.94%; in test [12], -3.5%. Besides, the inhibition is -1.09% in test [13]; -1.8% in test [14]; -0.81% in test [15]; 0.84% in [16]; 1.92% in [17]; 1.51% in test [18]. Besides, the results for the inhibition in test [19] and in [20] were 0.25% and 1.98%, respectively.

`Fc1ccc(-c2cc(-c3c[nH]nc3-c3ccccn3)ccn2)cc1`: the inhibition in [1] was 0.54%; in test [2], 2.96%; in test [3], 5.69%; in [4], -1.65%; in [5] it was -0.27%; in test [6] it was 3.36%. The inhibition in test [7] amounted to 4.06%; in test [8], 2.14%; in [9] it was 2.16%; in [10], 1.39%; in test [11], 2.88%; in test [12], 1.57%. Further, the inhibition in [13] stood at 0.95%; in test [14], 1.68%; in [15], 4.16%; in test [16] it was 3.65%; in test [17] it was 11.3%; in test [18], 6.73%. Moreover, the values for the inhibition in [19] and in test [20] were 5.51% and 6.42%, respectively.

As for `CC(C)COC(=O)c1ccc2c(c1)/C(=C/Nc1ccc(S(N)(=O)=O)cc1)C(=O)N2`, the inhibition in test [1] worked out at 11.4%; in test [2], 11.9%; in test [3] it was 57%; in test [4] it was 12%; in test [5] it was 53.9%; in [6], 1.28%. The inhibition in test [7] was 22.4%; in test [8] it was 34.8%; in test [9] it was 80.6%; in test [10], 36.1%; in [11], 82.7%; in test [12], -0.11%. The inhibition is 16.8% in test [13]; -0.32% in [14]; 16.9% in test [15]; 0.47% in test [16]; 10.8% in [17]; 2.73% in [18]. The inhibition was 31.3% in test [19] and 1.07% in test [20].

As for `NS(=O)(=O)c1ccc(N/N=C2\C(=O)Nc3ccc4ncccc4c32)cc1`, the inhibition in test [1] was determined as 15%; in test [2] it was 18.6%; in [3], 61.6%; in [4] it was 13%; in test [5], 54.8%; in test [6], 6.76%. The inhibition in [7] stood at 35.7%; in test [8], 55.3%; in test [9], 80.9%; in test [10], 53.5%; in test [11], 80.2%; in test [12], 19.7%. In addition, the inhibition in [13] worked out at 64.7%; in [14] it was 6.71%; in test [15] it was 40%; in test [16], 6.07%; in test [17], 33.7%; in test [18], 14.9%. For the same compound, the values for the inhibition in test [19] and in test [20] were 55.5% and 6.45%, respectively.
